# Shown is part of a subset that was picked to be rich in the strongest signals.
# B1: TIM1 (protein)
# chain: ADGIQSVKVGGEAGPSVTLPCHYSGAVTSMCWNRGSCSLFTCQNGIVWTNGTHVTYRKDTRYKLLGDLSRRDVSLTIENTAVSDSGVYCCRVEHRGWFNDMKITVSLEIVPPHHHHHH
# Tests used:
# Assay in all cases: glycan array binding signal (z-score within array); higher = stronger binding
# Details in all cases: glycan notation: IUPAC condensed, linker removed
# [1] = biological target: GalNAc(b1-3)GlcNAc
# Procedure, shortened: (§1)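 Glycan array data were curated from 3228 arrays in the Consortium for Functional Glycomics database and kept only where the protein sequence was available. Glycan names were converted to IUPAC-condensed notation, and columns mapping to the same glycan were averaged. The binding signal is a within-array Z-score, averaged across arrays of the same protein sequence at different concentrations or buffers and across linkers. Negative Z-scores can be read as non-binding.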
# [2] = biological target: GalNAc6S(b1-4)GlcNAc
# Procedure, shortened: as §1
# [3] = biological target: Glc(a1-6)Glc(a1-6)Glc
# Procedure, shortened: as §1
# [4] = biological target: GlcNAc(a1-4)Gal(b1-4)GalNAc
# Procedure, shortened: as §1
# [5] = biological target: GlcNAc(a1-4)Gal(b1-4)GlcNAc(b1-3)Gal(b1-4)GlcNAc
# Procedure, shortened: as §1
# [6] = biological target: GlcNAc(a1-4)Gal(b1-4)GlcNAc(b1-3)Gal(b1-4)[Fuc(a1-3)]GlcNAc(b1-3)Gal(b1-4)[Fuc(a1-3)]GlcNAc
# Procedure, shortened: as §1
# [7] = biological target: GlcNAc(b1-3)Gal(b1-4)GlcNAc(b1-2)[GlcNAc(b1-3)Gal(b1-4)GlcNAc(b1-6)]Man(a1-6)[GlcNAc(b1-3)Gal(b1-4)GlcNAc(b1-2)Man(a1-3)]Man(b1-4)GlcNAc(b1-4)GlcNAc
# Procedure, shortened: as §1
# [8] = biological target: GlcNAc(b1-3)Gal(b1-4)GlcNAc(b1-3)Gal(b1-4)GlcNAc(b1-2)Man(a1-3)[GlcNAc(b1-3)Gal(b1-4)GlcNAc(b1-3)Gal(b1-4)GlcNAc(b1-2)Man(a1-6)]Man(b1-4)GlcNAc(b1-4)GlcNAc
# Procedure, shortened: as §1
# [9] = biological target: GlcNAc(b1-3)Gal(b1-4)GlcNAc(b1-3)Gal(b1-4)GlcNAc(b1-2)[GlcNAc(b1-3)Gal(b1-4)GlcNAc(b1-3)Gal(b1-4)GlcNAc(b1-6)]Man(a1-6)[GlcNAc(b1-3)Gal(b1-4)GlcNAc(b1-3)Gal(b1-4)GlcNAc(b1-2)Man(a1-3)]Man(b1-4)GlcNAc(b1-4)[Fuc(a1-6)]GlcNAc
# Procedure, shortened: as §1
# [10] = biological target: GlcNAc(b1-3)Gal(b1-4)GlcNAc(b1-3)Gal(b1-4)GlcNAc(b1-3)Gal(b1-4)GlcNAc(b1-2)[GlcNAc(b1-3)Gal(b1-4)GlcNAc(b1-3)Gal(b1-4)GlcNAc(b1-3)Gal(b1-4)GlcNAc(b1-6)]Man(a1-6)[GlcNAc(b1-3)Gal(b1-4)GlcNAc(b1-3)Gal(b1-4)GlcNAc(b1-3)Gal(b1-4)GlcNAc(b1-2)Man(a1-3)]Man(b1-4)GlcNAc(b1-4)[Fuc(a1-6)]GlcNAc
# Procedure, shortened: as §1
# [11] = biological target: GlcNAc6S(b1-3)Gal(b1-4)GlcNAc
# Procedure, shortened: as §1
# [12] = biological target: Kdn(a2-3)Gal(b1-3)GalNAc
# Procedure, shortened: as §1
# [13] = biological target: Man(a1-2)Man(a1-3)[Man(a1-2)Man(a1-6)]Man
# Procedure, shortened: as §1
# [14] = biological target: Neu5Ac(a2-3)Gal(b1-4)Glc
# Procedure, shortened: as §1
# [15] = biological target: Neu5Ac(a2-3)Gal(b1-4)GlcNAc(b1-2)Man(a1-3)[Neu5Ac(a2-3)Gal(b1-4)GlcNAc(b1-2)Man(a1-6)]Man(b1-4)GlcNAc(b1-4)[Fuc(a1-6)]GlcNAc
# Procedure, shortened: as §1
# [16] = biological target: Neu5Ac(a2-3)Gal(b1-4)GlcNAc(b1-2)[Neu5Ac(a2-3)Gal(b1-4)GlcNAc(b1-4)]Man(a1-3)[GlcNAc(b1-4)][Neu5Ac(a2-3)Gal(b1-4)GlcNAc(b1-2)[Neu5Ac(a2-3)Gal(b1-4)GlcNAc(b1-6)]Man(a1-6)]Man(b1-4)GlcNAc(b1-4)GlcNAc
# Procedure, shortened: as §1
# [17] = biological target: Neu5Ac(a2-3)Gal(b1-4)GlcNAc(b1-3)Gal(b1-4)GlcNAc(b1-3)Gal(b1-4)GlcNAc(b1-2)Man(a1-3)[Neu5Ac(a2-3)Gal(b1-4)GlcNAc(b1-3)Gal(b1-4)GlcNAc(b1-3)Gal(b1-4)GlcNAc(b1-2)Man(a1-6)]GalNAc
# Procedure, shortened: as §1
# [18] = biological target: Neu5Ac(a2-3)Gal(b1-4)GlcNAc(b1-6)GalNAc
# Procedure, shortened: as §1
# [19] = biological target: Neu5Ac(a2-3)Gal(b1-4)GlcNAc6S
# Procedure, shortened: as §1
# [20] = biological target: Neu5Ac(a2-3)Gal(b1-4)[Fuc(a1-3)]GlcNAc(b1-2)Man
# Procedure, shortened: as §1
# [21] = biological target: Neu5Ac(a2-6)Gal(b1-4)GlcNAc(b1-3)Gal(b1-4)GlcNAc(b1-2)Man(a1-3)[Neu5Ac(a2-6)Gal(b1-4)GlcNAc(b1-3)Gal(b1-4)GlcNAc(b1-2)Man(a1-6)]GalNAc
# Procedure, shortened: as §1
# [22] = biological target: Neu5Ac(a2-6)Gal(b1-4)GlcNAc(b1-3)Gal(b1-4)GlcNAc(b1-3)Gal(b1-4)GlcNAc(b1-2)Man(a1-3)[Neu5Ac(a2-6)Gal(b1-4)GlcNAc(b1-3)Gal(b1-4)GlcNAc(b1-3)Gal(b1-4)GlcNAc(b1-2)Man(a1-6)]GalNAc
# Procedure, shortened: as §1
# [23] = biological target: Neu5Ac(a2-6)Gal(b1-4)GlcNAc(b1-6)[Gal(b1-3)]GalNAc
# Procedure, shortened: as §1
# [24] = biological target: Neu5Ac(a2-8)Neu5Ac(a2-3)[GalNAc(b1-4)]Gal(b1-4)Glc
# Procedure, shortened: as §1
# [25] = biological target: Neu5Ac(a2-8)Neu5Ac(a2-8)Neu5Ac(a2-3)Gal(b1-4)Glc
# Procedure, shortened: as §1
# [26] = biological target: Neu5Gc(a2-8)Neu5Ac(a2-3)Gal(b1-4)GlcNAc
# Procedure, shortened: as §1
binder,measurement,setting,value
B1,glycan array binding signal (z-score),[1],-0.188
same,glycan array binding signal (z-score),[2],-0.269
same,glycan array binding signal (z-score),[3],-0.212
same,glycan array binding signal (z-score),[4],0.413
same,glycan array binding signal (z-score),[5],-0.125
same,glycan array binding signal (z-score),[6],2.32
same,glycan array binding signal (z-score),[7],1.97
same,glycan array binding signal (z-score),[8],5.59
same,glycan array binding signal (z-score),[9],1.97
same,glycan array binding signal (z-score),[10],1.02
same,glycan array binding signal (z-score),[11],-0.142
same,glycan array binding signal (z-score),[12],0.111
same,glycan array binding signal (z-score),[13],-0.292
same,glycan array binding signal (z-score),[14],0.916
same,glycan array binding signal (z-score),[15],-0.132
same,glycan array binding signal (z-score),[16],-0.288
same,glycan array binding signal (z-score),[17],4.84
same,glycan array binding signal (z-score),[18],-0.189
same,glycan array binding signal (z-score),[19],-0.181
same,glycan array binding signal (z-score),[20],-0.204
same,glycan array binding signal (z-score),[21],1.3
same,glycan array binding signal (z-score),[22],5.74
same,glycan array binding signal (z-score),[23],-0.075
same,glycan array binding signal (z-score),[24],-0.183
same,glycan array binding signal (z-score),[25],-0.195
same,glycan array binding signal (z-score),[26],-0.137

# Source: the supplement of paper PMC8728848
